# A number with no mark means an inactive call. Results filed as inconclusive are left out. Where a call stands in place of a potency, no number is given. Calls of active or inactive are those of the source. Calls come from the whole dose curve; as a rule, active = well fitted curve in the direction sought with a large enough effect; inconclusive = small, poorly fitted or top-dose-only effect, or another doubt; inactive = no such curve, though single readings can be large; an effect the other way counts as inactive or inconclusive.
# Assays:
# [1] = target: Calcium and integrin-binding protein 1 (Homo sapiens) (UniProt Q99828); assay: Primary qHTS for Identification of Calcium Integrin Binding Protein 1 (CIB1) Competitor (AID 1508620);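 note: GST tagged CIB1 binding a fluorescein labelled alphaIIb integrin peptide tracer; top concentration of the series differs between compounds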
# Calcium and integrin-binding protein 1 (Homo sapiens), sequence (Q99828 whole entry, looked up): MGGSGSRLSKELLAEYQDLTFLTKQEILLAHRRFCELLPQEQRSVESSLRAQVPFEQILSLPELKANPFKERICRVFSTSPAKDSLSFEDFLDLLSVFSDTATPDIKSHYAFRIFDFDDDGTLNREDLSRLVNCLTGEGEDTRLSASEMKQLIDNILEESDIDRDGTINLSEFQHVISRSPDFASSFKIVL
# How it was run: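 Fluorescence polarization competition: GST-tagged CIB1 (1 uM final) preincubated with compound 15 min at room temperature, then FITC-labelled alphaIIb peptide (100 nM final) added. After 15 min at room temperature, polarization read at Ex 480/Em 540.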
# [2] = Primary qHTS for inhibitors of nuclear receptor binding SET domain protein 2 (NSD2) in an isogenic RCH-ACV NSD2 p.E1099K mutant (9B) (AID 1645876); note: nearly all actives have a fitted effect of over 70% in size; note: potency is the fitted concentration of half-maximal effect
# [3] = target: Phospholipid hydroperoxide glutathione peroxidase GPX4 (Homo sapiens) (UniProt P36969); assay: Primary qHTS Assay for Inhibitors of Recombinant Selenoprotein Glutathione Peroxidase 4 (GPX4) (AID 1845192); note: nearly all actives have a fitted effect of over 65% in size
# Phospholipid hydroperoxide glutathione peroxidase GPX4 (Homo sapiens), sequence (P36969 whole entry, looked up): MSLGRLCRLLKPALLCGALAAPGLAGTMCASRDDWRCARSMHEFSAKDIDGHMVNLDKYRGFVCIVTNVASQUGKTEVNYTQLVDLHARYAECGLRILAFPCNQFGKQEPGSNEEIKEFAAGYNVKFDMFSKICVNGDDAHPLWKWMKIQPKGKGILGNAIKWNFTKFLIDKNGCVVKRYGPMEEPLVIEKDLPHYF
# How it was run: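 GR-coupled assay: recombinant GPX4 preincubated 30 min with compound at room temperature; final 200 nM GPX4, 1 mM GSH, 0.5 mM cumene hydroperoxide, 0.5 mM NADPH, 100 nM GR, 0.01% BSA, pH 7.5 Tris. NADPH fluorescence (340/450 nm) read at 0 and 15 min.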
# [4] = target: Luciferin 4-monooxygenase (Photinus pyralis) (UniProt P08659); assay: Primary firefly luciferase (FLuc) qHTS assay for identification of artifact compounds. (AID 1845220); conditions: outcome: dose series up to 54.1 µM unless noted; note: nearly all actives have a fitted effect of over 60% in size
# How it was run: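 Titrated compounds were incubated 15 min at RT, protected from light, with luciferin and ATP at 10 uM; reaction started with 10 nM FLuc, luminescence imaged at 5 min, and concentration-response fitted by Hill equation.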
# [5] = Primary fluorescence-based thiol-reactive (MSTI) qHTS assay for identification of artifact compounds. (AID 1845221); note: nearly all actives have a fitted effect of over 65% in size; note: potency is the fitted concentration of half-maximal effect
# How it was run: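 Curve-fitted percent inhibition (4-parameter Hill) derived from fluorescence, Ex 525/Em 598 nm, scaled with Acetyl-MSTI and MSTI; 1 h incubation at room temperature.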
# [6] = test system: Nanoluciferase (engineered Oplophorus gracilirostris luciferase); assay: Primary Nanoluciferase (NLuc) qHTS assay for identification of artifact compounds. (AID 1845222);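 note: NLuc secreted into diluted conditioned medium of S16 cells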
# How it was run: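 qHTS format, against NLuc in S16 cell-conditioned medium. Nano-Glo substrate 1:100 was added after 15 min at room temperature. Luminescence was taken after a further 5 min.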
# [7] = Primary redox qHTS assay for identification of artifact compounds. (AID 1845223)
# How it was run: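 Amplex Red (25 uM) and HRP (250 mU/mL) in HBSS, with compounds for 15 min, then 250 uM DTT for 30 min, room temperature, dark. Fluorescence 525/598 nm read; normalized to DMSO and 10 uM DA3003; Hill fit.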
# CRL-7250 = normal cell line; assay: Cytotoxic Profiling of Annotated Libraries Using Quantitative High-Throughput Screening (AID 1296008); conditions: Five cell lines viability, CellTiter-Glo ATP luminescence, 48-72 h; max response: active compounds read low; note: nearly all actives have a fitted effect of over 60% in size; note: potency is the fitted concentration of half-maximal effect
# How it was run: (§1)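 Cells exposed to compounds for 48 or 72 hr at 37 degrees Celsius. Viability read as ATP-coupled luminescence with CellTiter-Glo after 10 min at room temperature.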
# HEK293 = assay: as above; conditions: Five cell lines viability, CellTiter-Glo ATP luminescence, 48-72 h; max response: active compounds read low
# How it was run: as §1
# NIH3T3 = assay: as above; conditions: Five cell lines viability, CellTiter-Glo ATP luminescence, 48-72 h; max response: active compounds read low
# How it was run: as §1
# C33A = assay: Primary qHTS to identify gynecologic anti-cancer compounds using libraries of approved drugs and bioactive compounds (AID 1345084); conditions: Gynecologic cancer cell panel viability, ATPlite luminescence, 48 h; series mostly up to 57.5 µM; note: nearly all actives have a fitted effect of over 55% in size; note: potency is the fitted concentration of half-maximal effect
# How it was run: (§2)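 Cytotoxicity screen measuring ATP content by luciferase luminescence. Each compound is applied at five concentrations for 48 h at 37 C with 5% CO2.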
# CAOV3 = assay: as above; conditions: Gynecologic cancer cell panel viability, ATPlite luminescence, 48 h; series mostly up to 57.5 µM
# How it was run: as §2
# CASKI = assay: as above; conditions: Gynecologic cancer cell panel viability, ATPlite luminescence, 48 h; series mostly up to 57.5 µM
# How it was run: as §2
# Es-2 = assay: as above; conditions: Gynecologic cancer cell panel viability, ATPlite luminescence, 48 h; series mostly up to 57.5 µM
# How it was run: as §2
# Hek293T = assay: as above; conditions: Gynecologic cancer cell panel viability, ATPlite luminescence, 48 h, control line for the selectivity index; series mostly up to 57.5 µM
# How it was run: as §2
# JEG-3 = assay: as above; conditions: Gynecologic cancer cell panel viability, ATPlite luminescence, 48 h; series mostly up to 57.5 µM
# How it was run: as §2
# OV90 = assay: as above; conditions: Gynecologic cancer cell panel viability, ATPlite luminescence, 48 h; series mostly up to 57.5 µM
# How it was run: as §2
# PA-1 = assay: as above; conditions: Gynecologic cancer cell panel viability, ATPlite luminescence, 48 h; series mostly up to 57.5 µM
# How it was run: as §2
# Tov-21-G = assay: as above; conditions: Gynecologic cancer cell panel viability, ATPlite luminescence, 48 h; series mostly up to 57.5 µM
# How it was run: as §2
# Tov112D = assay: as above; conditions: Gynecologic cancer cell panel viability, ATPlite luminescence, 48 h; series mostly up to 57.5 µM
# How it was run: as §2
compound,measurement,setting,value
N#Cc1ccc([C@H]2CCCC[C@H]2O)cc1C(F)(F)F,Potency,[1],inactive
same,Potency,[2],inactive
same,Potency,[3],inactive
same,outcome,[4],inactive
same,Potency,[5],inactive
same,Potency,[6],inactive
same,Potency,[7],inactive
same,max response,CRL-7250,1.6%
same,max response,HEK293,-11%
same,max response,NIH3T3,-1.88%
same,Potency,C33A,inactive
same,Potency,CAOV3,inactive
same,Potency,CASKI,inactive
same,Potency,Es-2,inactive
same,Potency,Hek293T,inactive
same,Potency,JEG-3,inactive
same,Potency,OV90,inactive
same,Potency,PA-1,inactive
same,Potency,Tov-21-G,inactive
same,Potency,Tov112D,inactive
CN1CCN(c2nc3ccccc3nc2Cl)CC1,Potency,[1],inactive
same,Potency,[2],inactive
same,Potency,[3],inactive
same,outcome,[4],inactive
same,Potency,[5],inactive
same,Potency,[6],inactive
same,Potency,[7],inactive
same,max response,CRL-7250,-8.1%
same,outcome,HEK293,inactive
same,outcome,NIH3T3,inactive
same,Potency,C33A,inactive
same,Potency,CAOV3,inactive
same,Potency,CASKI,inactive
same,Potency,Es-2,inactive
same,Potency,Hek293T,inactive
same,Potency,JEG-3,inactive
same,Potency,OV90,inactive
same,Potency,PA-1,inactive
same,Potency,Tov-21-G,inactive
same,Potency,Tov112D,inactive
CC1=CC(=O)[C@@H](O)[C@]2(C)C3[C@@H](O)[C@@H]4OC(=O)[C@@H]([C@H]4C)[C@]3(C)C(=O)C[C@@H]12 (stereo partly drawn),Potency,[1],inactive
same,Potency,[2],2260 nM (active)
same,Potency,[3],inactive
same,outcome,[4],inactive
same,Potency,[5],inactive
same,Potency,CRL-7250,3210 nM (active)
same,Potency,HEK293,2860 nM (active)
same,Potency,NIH3T3,3600 nM (active)
same,Potency,CAOV3,inactive
same,Potency,Es-2,8910 nM (active)
same,Potency,JEG-3,inactive
same,Potency,PA-1,2820 nM (active)
CCC1NC(=O)C2C(Cl)C(Cl)CN2C(=O)C(CC)NC(=O)CC(c2ccccc2)NC(=O)C(CO)NC1=O (stereo not drawn),Potency,[1],inactive
same,Potency,[3],inactive
same,outcome,[4],inactive
same,Potency,[5],2320 nM (active)
same,Potency,[6],inactive
same,Potency,[7],inactive
same,max response,CRL-7250,2.35%
same,max response,HEK293,-1.56%
same,outcome,NIH3T3,inactive
same,Potency,C33A,inactive
same,Potency,CAOV3,inactive
same,Potency,CASKI,inactive
same,Potency,Es-2,inactive
same,Potency,Hek293T,inactive
same,Potency,JEG-3,inactive
same,Potency,OV90,inactive
same,Potency,PA-1,inactive
same,Potency,Tov112D,inactive
C[C@@H]1C[C@@H](O)[C@]2(O)O[C@@H]3C[C@@]4(C=O)C(CC[C@@H]5C4CC[C@]4(C)[C@@H](C6=CC(=O)OC6)CC[C@]54O)C[C@H]3O[C@@H]2O1 (stereo partly drawn),Potency,[1],inactive
same,Potency,[2],56.3 nM (active)
same,Potency,[3],inactive
same,outcome,[4],inactive [at 25.7 µM]
same,Potency,[6],inactive
same,Potency,[7],inactive
same,Potency,CRL-7250,35.5 nM (active)
same,Potency,HEK293,44.7 nM (active)
same,Potency,C33A,inactive
same,Potency,JEG-3,inactive
CCCCCn1cc(C(=O)Oc2cccc3cccnc23)c2ccccc21,Potency,[1],inactive
same,Potency,[3],inactive
same,outcome,[4],inactive
same,Potency,[5],inactive
same,Potency,[6],inactive
same,Potency,[7],inactive
same,outcome,CRL-7250,inactive
same,max response,NIH3T3,-5.3%
same,Potency,C33A,inactive
same,Potency,CAOV3,inactive
same,Potency,CASKI,inactive
same,Potency,Es-2,inactive
same,Potency,Hek293T,inactive
same,Potency,JEG-3,inactive
same,Potency,OV90,inactive
same,Potency,PA-1,inactive
same,Potency,Tov-21-G,inactive
same,Potency,Tov112D,inactive
